In all, about 190,000 compounds went through this assay and about 1,900 (1%) were called active.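 How the source made its calls: active means percentage of spot-positive cells more than 3 SD above its plate mean, without a fluorescence outlier flag or 80% toxicity; inconclusive means no clear call, values can overlap the other calls; inactive means the rest.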 The list comes from a sample in which actives are over-represented; it also holds similar structures and randomly drawn compounds.

This assay in a line: GFP-LC3 puncta formation changes – imaging, high-content, MEF GFP-LC3, primary screen (AID 463193).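 On % cells with GFP-LC3 spots: spot-positive cell cutoff set from DMSO-treated cells.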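 On toxicity: cell loss after 18 h compound exposure.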 The conditions noted are these: autophagy, at 10 µM; % cells with GFP-LC3 spots: stronger effect = higher value; toxicity: measured here: cell loss, nuclei count.
On to `O=C(CSc1nc(-c2ccco2)cc(C(F)(F)F)n1)NCc1cccs1`, for which the % cells with GFP-LC3 spots was 11.9% (active) and the toxicity is 19.8%.
The like results for `O=C(Nc1cccc([N+](=O)[O-])c1)Nc1ccc(Cl)cn1` were, in that order, 1.56% (inactive) and 15.9%.
For `CCOC(=O)c1c(NC(=O)Cn2nc(C(F)(F)F)cc2C)sc2c1CCC2` the same measures were 7.63% (inactive) and 0.444%.
Turning to `CCN1CCN(C(c2cccnc2)c2cc(Cl)c3cccnc3c2O)CC1` (configuration not stated), the % cells with GFP-LC3 spots was 0.145% (inactive) and the toxicity was 15.1%.
Consider `Cc1ccc(Nc2ccccc2N)cc1`, for which the % cells with GFP-LC3 spots was 78% (active) and the toxicity is 27.6%.
The like results for `O=C(CCn1c(=O)[nH]c2ccccc2c1=O)NCCCN1CCN(c2cccc(Cl)c2)CC1` were, in that order, 7.4% (inactive) and 9.47%.
As for `CCOC(=O)c1[nH]c2c(c1C)C(=O)CC(c1ccc(N(C)C)cc1)C2` (configuration not stated), the % cells with GFP-LC3 spots is 2.24% (inactive) and the toxicity is -7.4%.
Turning to `COc1cc(/C=N\Nc2ccc([N+](=O)[O-])cn2)ccc1OCC(=O)O`, the % cells with GFP-LC3 spots was 1.45% (inactive) and the toxicity was found to be -6.18%.
The like results for `COc1ccccc1CNC(=O)Cn1cc2c(n1)CCCC2` were, in that order, 15.2% (active) and 6.76%.
For `CC1CCN(C2=NC(=O)/C(=C/c3cn[nH]c3-c3ccccc3)S2)CC1` the same measures were 4.99% (inactive) and 5.05%.
For the compound `CN(C)/N=C/c1cc(Cl)cc([N+](=O)[O-])c1O`, the % cells with GFP-LC3 spots was 9.47% (inactive) and the toxicity stood at -11.7%.
Regarding `CC(C)(C)CC(C)(C)NCC(O)COCCOc1ccc(Br)cc1` (configuration not stated), the % cells with GFP-LC3 spots was 10.9% (inactive) and the toxicity is 5.37%.
On to `N#Cc1c(-c2ccc(F)cc2)cc(C2CC2)nc1SCC(=O)c1cccs1`, for which the % cells with GFP-LC3 spots was 86.4% (active) and the toxicity was -1.55%.
With `COc1ccc(CCc2nnc(CCC(=O)NCc3cnn(-c4ccccc4C)c3)o2)cc1`, the % cells with GFP-LC3 spots was 10.6% (inactive) and the toxicity is -18.2%.
For the compound `O=C(NC(Nc1nc2ccc([N+](=O)[O-])cc2s1)(C(F)(F)F)C(F)(F)F)c1ccccc1`, the % cells with GFP-LC3 spots was 31.8% (active) and the toxicity was 57.9%.
For `COc1ccccc1C(c1nnnn1CC1CCCO1)N1CCN(c2ccccc2)CC1` (configuration not stated) the same measures were 0.609% (inactive) and -7.4%.
In the case of `CCOC12CC(C)(C)CC(C)(CC3=C1C(=O)CC(C)(C)C3)C2` (configuration not stated), the % cells with GFP-LC3 spots is 4.26% (inactive) and the toxicity was determined as 3.51%.
For the compound `COC(=O)[C@@H]1CC[C@H](C)[C@@H](c2ccc(C)cc2)N1C(=O)c1ccc(/C=N/O[C@H](C)c2cn([C@@H]3COC[C@H]3O)nn2)cc1`, the % cells with GFP-LC3 spots was 9.78% (inactive) and the toxicity was found to be 5.86%.
The like results for `O=C(NCc1ccncc1)C(=O)NCc1ccco1` were, in that order, 0.301% (inactive) and -9.14%.
For `COc1ccc(C(=O)Nc2cccc(S(C)(=O)=O)c2)cc1` the same measures were 7.34% (inactive) and 2.69%.
The like results for `Cc1ccc(NC(=O)c2oc3ccccc3c2C)c([N+](=O)[O-])c1` were, in that order, 13.1% (active) and 22.2%.
For the compound `COc1ccccc1Nc1ncnc2c1oc1ccccc12`, the % cells with GFP-LC3 spots is 5.61% (inactive) and the toxicity stood at 1.55%.
For the compound `C=CCn1c(CCNC(=O)c2ccccc2F)nnc1SCC(=O)Nc1ccc(OC)cc1`, the % cells with GFP-LC3 spots is 1.65% (inactive) and the toxicity worked out at 10.4%.
Regarding `O=C(COc1ccc(Cl)cc1)N1CCN(c2cccc(C(F)(F)F)c2)CC1`, the % cells with GFP-LC3 spots is 9.65% (inactive) and the toxicity turned out to be -3.29%.
For `CCNC(=O)COc1cc(C)c(Br)c(C)c1` the same measures were 22.5% (inactive) and 9.49%.
For `COc1cccc2c(O)cc(=O)n(C)c12` the same measures were 6.52% (inactive) and 15.8%.
Regarding `COC(=O)C1=C(NC(=O)C(C)(C)C)CCS1`, the % cells with GFP-LC3 spots was 5.79% (inactive) and the toxicity was -3.16%.
On to `O=C(c1cccc(C(=O)N2CCN(c3ccc(F)cc3)CC2)c1)N1CCN(c2ccc(F)cc2)CC1`, for which the % cells with GFP-LC3 spots is 13% (inactive) and the toxicity is -26%.
On to `COCCCNCCOCCOc1ccc(Cl)cc1Br`, for which the % cells with GFP-LC3 spots was 5.65% (inactive) and the toxicity is 4.08%.
`O=C(Nc1ccc(Br)cn1)c1ccc([N+](=O)[O-])cc1Cl`: the % cells with GFP-LC3 spots was 25.9% (inactive) and the toxicity came out at 12.1%.
For `CCOC(=O)C1CCCN(C(=O)c2cncc(Br)c2)C1` (configuration not stated) the same measures were 9.51% (inactive) and 4.79%.
`O=C(c1ccc(-n2cnnn2)cc1)N1CCN(C(c2ccccc2)c2ccccc2)CC1`: the % cells with GFP-LC3 spots is 1.42% (inactive) and the toxicity was 13.6%.
In the case of `CCN(CC(=O)NCCc1ccccc1)S(=O)(=O)c1ccccc1`, the % cells with GFP-LC3 spots was 12% (inactive) and the toxicity was 29.2%.
Regarding `Cc1cccc(OCCNC(=S)NC(=O)c2cccnc2)c1`, the % cells with GFP-LC3 spots is 4.78% (inactive) and the toxicity was found to be 1.96%.
As to `CCc1nnc(NS(=O)(=O)c2ccc(NC(=S)NC(=O)/C=C/c3cccs3)cc2)s1`, the % cells with GFP-LC3 spots is 5.75% (active) and the toxicity was 7.01%.
The like results for `Cn1cc(-c2ccccc2)cc(C#N)c1=O` were, in that order, 1.72% (inactive) and 2.28%.
For `COc1ccc(C(=O)Nc2ccc(F)cc2F)cc1` the same measures were 8.35% (inactive) and 1.69%.
Consider `Cn1c(C(=O)NCCCN2CCN(c3cccc(Cl)c3)CC2)cc2c(=O)n(C)c3ccccc3c21`, for which the % cells with GFP-LC3 spots is 6.58% (inactive) and the toxicity is 2.89%.
The like results for `CCc1ccc(NC(=O)Cn2nc(C)c([N+](=O)[O-])c2C)cc1` were, in that order, 13.4% (active) and 38.8%.
For `CC(=O)NC1=NN(C(C)=O)C(C)(CCS(=O)(=O)c2ccc(Cl)c(Cl)c2)S1` (configuration not stated) the same measures were 9.23% (inactive) and 11.3%.
The like results for `COc1cccc(C(=O)N2CCCC(CCC(=O)NCc3ccc(F)c(F)c3)C2)c1` (configuration not stated) were, in that order, 3.38% (inactive) and 5.82%.
